Assay results from publication PMC4552634, “A New Set of Chemical Starting Points with Plasmodium falciparum Transmission-Blocking Potential for Antimalarial Drug Discovery” (PLoS ONE, 2015).
Like-named read-outs stand apart in the source and are kept apart here. Among all 13,000 compounds or so, about 3,200 (25%) showed an effect of 50% or more. The list shows a part of the results.

Test system: P. falciparum stage V gametocytes
Design: BacTiter-Glo ATP luminescence viability of purified stage V gametocytes in 384-well plates, per cent inhibition versus DMSO
Conditions: 48 h, 5 µM, inhibitor

Structure (SMILES) | % Inhibition [%] | % Inhibition (% Inhibition) [%]
O=c1cc(NCCCNCc2cc(C(F)(F)F)ccc2F)[nH]c2ccccc12 [TCMDC-139423] | -83.26 | 
Fc1ccc2nc(-c3ccc(-c4ccc(CNCCN5CCNCC5)cc4)cc3)[nH]c2c1 [TCMDC-132866] | 95.81 | 
Cc1cc(N/N=C/c2ccccc2[N+](=O)[O-])c2cccc(C)c2n1 [TCMDC-142073] | -15.7 | 
O=C1NC(=O)C(c2ccc(Cl)cc2)=C1Nc1cccc(S(=O)(=O)C(F)(F)F)c1 [TCMDC-139487] | 41.44 | 
COc1cc(OC)nc(-c2cccc(NC(=O)c3ccc4c(=O)n(CCN5CCCCC5)cnc4c3)c2)n1 [TCMDC-132360] | -43.17 | 
CN1CCN=C1c1ccc(NC(=O)Nc2ccc(C3=NCCN3C)cc2)cc1 [TCMDC-137204] | 15.96 | 
O=C(NCc1ccc(Cl)c(Cl)c1)c1ccc(-c2nc3ccc(Cl)cc3[nH]2)cc1 [TCMDC-140441] | 19.73 | 
O=C(Nc1ccc(Cl)cc1)Nc1cccc(-c2cccc(-c3nc4ccc(C(F)(F)F)cc4[nH]3)c2)c1 [TCMDC-133180] | -47.4 | 
COc1ccc(CNCc2cccc(-c3ccc(-c4nc5ccccc5[nH]4)cc3)c2)cc1.O=C(O)C(F)(F)F [TCMDC-132718] | 76.66 | 
C/C=C1\CN2CC[C@H]1C[C@H]2[C@H](O)c1ccnc2ccc(OC)cc12 [TCMDC-138275] |  | 1.908
O=C(/C=C/c1ccc(Cl)c(Cl)c1)NCC1CCCC(CN2CCC(c3c[nH]c4ccccc34)CC2)C1 (centres unmarked) [TCMDC-139490] | -31.4 | 
Cc1ccc(CNC(=O)[C@H](Cc2ccccc2)Nc2cc(C)nc(NCc3ccccc3C)n2)cc1 [TCMDC-134905] | 48.7 | 
Cc1cccc(C(=O)N2CCN(Cc3cccc(NC(=O)c4cccs4)c3)CC2)c1 [TCMDC-136328] | 7.958 | 
CC(CCCC(=O)Nc1ccc(CC(C)NCCc2cccc(Cl)c2)cc1)NCCc1cccc(Cl)c1 (centres unmarked) [TCMDC-139798] | 110.2 | 
Cc1[nH]c(C)c(-c2ccc(Oc3ccccc3)cc2)c(=O)c1Br [TCMDC-137410] | 67.24 | 
Cc1cc(-c2ccc(NC(=O)N3CCc4cc(Cl)c(N5CCN(C)CC5)cc43)cc2)ccc1C#N [TCMDC-139292] | 55.12 | 
COc1ccc(-c2cccc(CNC3CCN(C)CC3)c2)cc1S(=O)(=O)NCc1ccccc1 [TCMDC-132375] | 75.59 | 
CC(C)Cn1c(Sc2ccc(C#N)c([N+](=O)[O-])c2)nnc1-c1cccc(Cl)c1 [TCMDC-135580] | 40.84 | 
Cc1ccc(-c2nc3ccc(C(=O)NC4CCN(Cc5ccccc5)CC4)cc3[nH]2)cc1 [TCMDC-133073] | 5.058 | 
O=C(O)C(F)(F)F.c1cc(-c2ccc(CNCc3ccsc3)cc2)cc(-c2nc3ccccc3[nH]2)c1 [TCMDC-132563] | -10.09 | 
COc1cc(C(=O)NC2CC(C)(C)N(C)C(C)(C)C2)ccc1-c1nc2cc(Cl)c(Cl)cc2[nH]1 [TCMDC-139618] | 89.66 | 
Cc1cc(N)c2cc(NC(=O)CCC(=O)Nc3ccc4nc(C)cc(N)c4c3)ccc2n1 [TCMDC-139503] | 21.97 | 

Structure (SMILES) | % Inhibition [%] | % Inhibition (% Inhibition) [%]
CCOC(=O)C(NC(=O)c1ccc([N+](=O)[O-])o1)C(C)C (stereo not drawn) [TCMDC-131607] | 14.28 | 
c1ccc2c(NCCCCCCCNc3ccnc4ccccc34)ccnc2c1 [TCMDC-137897] | 122.9 | 
O=C(Nc1ccc(Cn2ncc(N3CCCNCC3)c(Cl)c2=O)cc1)Nc1ccc(OCc2ccccc2)cc1 [TCMDC-133319] | 26.32 | 
O=C(Nc1cccc(-c2ccc(-c3nc4ccccc4[nH]3)cc2)c1)Nc1ccc(F)c(F)c1F [TCMDC-133230] | -14.97 | 
Cc1cc(Nc2nc(Nc3cccc(Cl)c3)nc3ccccc23)n[nH]1 [TCMDC-134695] | 12.71 | 
O=c1cc(NCCCNCc2[nH]c3cc(Cl)cc(Cl)c3c2Cn2cccn2)[nH]c2ccccc12 [TCMDC-140152] | -2.677 | 
O=C1OC(c2ccccc2)(c2ccccc2)CN1C1CCN(Cc2ccc(O)c(Cl)c2)C1 (centres unmarked) [TCMDC-136070] | -44.93 | 
CC(CN1CCN(C)CC1)C(=O)Nc1cccc(-c2ccc(-c3nc4ccccc4[nH]3)s2)c1 (stereo not drawn) [TCMDC-137142] | -55.57 | 
O=C1CCCN1CCCNCc1ccc(-c2cccc(-c3nc4ccc(C(F)(F)F)cc4[nH]3)c2)cc1 [TCMDC-132752] | -22.52 | 
N#Cc1cccc(C(=O)Nc2cccc(-c3ccc(CN4CCCC4)cc3)c2)c1 [TCMDC-132650] | 24.3 | 
COc1cccc(C(=O)Nc2ccc(Nc3nc(C)cc(N4CCCCC4)n3)cc2)c1OC [TCMDC-124963] | -19.94 | 
CCOc1ccc(C(=O)Nc2cc(Cl)ccc2O)cc1Cl [TCMDC-123684] | -34.32 | 
COc1cccc(CNC(=O)c2ccnc(-c3ccc(CNCCOc4ccccc4)cc3)c2)c1 [TCMDC-134501] | 1.442 | 
Cl.Nc1nc(Nc2ccc(Cl)cc2)nc2ccccc12 [TCMDC-124354] | 6.388 | 
N=c1c2c(n(Cc3cccc(Cl)c3)c3c1CCC3)CCCC2 [TCMDC-125614] | 24.77 | 
CCN(CC(C)O)C(=O)c1ccc(-c2ccc(-c3nc4cccc(C)c4[nH]3)cc2)cc1 (stereo not drawn) [TCMDC-132503] | -12.34 | 
CCC(O)(C#Cc1c(C)nc(N)nc1N)CC [TCMDC-137329] | 41.32 | 
CC[C@H]1CN2CC[C@H]1C[C@H]2[C@H](O)c1cc(-c2ccc(SC)cc2)nc2ccc(OC)cc12 [TCMDC-141196] | 82.69 | 
Cc1[nH]c(C)c(-c2ccc(OCCCCSc3ccncc3)cc2)c(=O)c1Br [TCMDC-135256] | 73.89 | 
O=C(Nc1cccc(CN2CCCN(CC3CC3)CC2)c1)c1ccc(-c2ccccc2)cc1 [TCMDC-141846] | -26.45 | 
O=[N+]([O-])c1ccc2nc(Nc3ccc(Cl)c(Cl)c3)c(Nc3ccc(Cl)c(Cl)c3)nc2c1 [TCMDC-125794] | 113.6 | 
Cc1cc(NC(=O)c2cccs2)ccc1OC1CCN(Cc2ccccc2)CC1 [TCMDC-133988] | 37.37 | 
